# According to PubChem BioAssay (NCATS):
# Inconclusive results are not listed. Values without a mark were called inactive. Active and inactive are the calls of the source. Calls follow the shape of the dose curve; as a rule, active = well fitted inhibition curve with a large enough effect; inconclusive = small, poorly fitted or top-dose-only effect; inactive = flat fitted curve, though single readings scatter. *1 amine or outer side, *2 acyl side, *3 side chain or, on linkers, in order; H or OH if unused. Where a SMILES comes first, the peptide text is derived from it. Bridges are numbered along the chain shown (N, C = ends). X6 = O=C(CCC[*:2])[*:1]
# Biological target: Calcium and integrin-binding protein 1 (Homo sapiens) (UniProt Q99828)
# Assay: Primary qHTS for Identification of Calcium Integrin Binding Protein 1 (CIB1) Competitor (AID 1508620); also: top concentration of the series differs between compounds
# Settings: CIB1-GST / FITC-alphaIIb peptide fluorescence polarization; series mostly up to 57.7 µM; activity change, negative = inhibition: at the top concentration
# Summary of the method: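 Fluorescence polarization competition: GST-tagged CIB1 (1 uM final) preincubated with compound 15 min at room temperature, then FITC-labelled alphaIIb peptide (100 nM final) added. After 15 min at room temperature, polarization read at Ex 480/Em 540.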
# % is scaled to controls: 0 for no effect and ±100 for the full control effect.
# Sequence of Calcium and integrin-binding protein 1 (Homo sapiens) (Q99828 whole entry, looked up): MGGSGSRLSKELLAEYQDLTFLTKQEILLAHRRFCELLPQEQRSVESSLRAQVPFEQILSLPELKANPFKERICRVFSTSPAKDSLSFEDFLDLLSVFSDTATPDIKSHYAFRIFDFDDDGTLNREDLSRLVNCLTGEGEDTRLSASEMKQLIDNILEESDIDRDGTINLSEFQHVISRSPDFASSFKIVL
Compound,"activity change, negative = inhibition",Potency
C/C(=C/CCC(CO)C1CCC2(C)C3CCC4C(C)(C)C(OC5OC(CO)C(O)C(O)C5O)CC(O)C45CC35CCC12C)COC1OC(CO)C(O)C(O)C1O (stereo not given),1.34% [at 30.2 µM],
CC1(CO)CC2C(O)C(=O)C3(CO)CC3(C)C2C1 (stereo not given),2.61% [at 114 µM],
COc1cc(C(C)=O)ccc1O[C@@H]1O[C@H](CO[C@@H]2O[C@@H](C)[C@H](O)[C@@H](O)[C@H]2O)[C@@H](O)[C@H](O)[C@H]1O,2.59%,
OCCc1ccc(O[C@@H]2O[C@H](CO)[C@@H](O)[C@H](O)[C@H]2O)c(O)c1,1.65%,
CC(C)N(C[C@H]1O[C@@H](n2cnc3c(N)ncnc32)[C@H](O)[C@@H]1O)C1CC(CCc2nc3ccc(C(C)(C)C)cc3[nH]2)C1 (stereo not given in full),,inactive
CO/N=C(/C(=O)N[C@@H]1C(=O)N2C(C(=O)O)=C(CSC(=O)c3ccco3)CS[C@H]12)c1csc(N)n1,,inactive
CNC(=O)Nc1ccc(OC)c(NC(=O)NC(=O)c2cc(F)c(F)cc2Cl)c1,2.1% [at 114 µM],
C=C1CCC2(OC1)OC1CC3C4CC=C5CC(O)CC(O[C@@H]6OC[C@@H](O)[C@H](O)[C@H]6O)C5(C)C4CCC3(C)C1(O)C2C (stereo not given in full),-2.96% [at 30.2 µM],
CC1CCC2(O1)C(C)(C)CC(O[C@@H]1O[C@H](CO[C@@H]3OC[C@](O)(CO)[C@H]3O)[C@@H](O)[C@H](O)[C@H]1O)CC2(C)O (stereo not given in full),-1.07%,
C=CC(C)(O)CC/C=C(\C)C(=O)OCC1OC(OC2CCC3(C)C(CCC4(C)C3CC=C3C5CC(C)(C)C(O)CC5(C(=O)O)CCC34C)C2(C)C)C(O)C(OC2OC(CO)C(O)C(OC3OC(CO)C(O)C(OC4OC(COC5OC(CO)C(O)C(O)C5O)C(O)C(O)C4O)C3O)C2O)C1O (stereo not given),0.919% [at 12.4 µM],
C=CC1(C)C=C2C(=O)CC3C(C)(C)CCCC3(C(=O)O)C2(O)CC1 (stereo not given),-1.98%,
CC1=C2[C@@H]([C@H](C)CC[C@H]2/C=C(\C)C(=O)O)[C@H](O)C1,-3.68% [at 114 µM],
CC1(C)CC2C3=CCC4C5(C)CCC(OC6OC(CO)C(O)C(OC7OC(CO)C(O)C(OC8OC(CO)C(O)C(OC9OC(COC%10OC(CO)C(O)C(O)C%10O)C(O)C(O)C9O)C8O)C7O)C6O)C(C)(C)C5CCC4(C)C3(C)CCC2(C(=O)O)CC1O (stereo not given),1.69% [at 12.4 µM],
CC[C@H](C)[C@@H]1NC(=O)[C@H](Cc2ccc(OC)cc2)NC(=O)CCCSC[C@@H](C(=O)N2CCC[C@H]2C(=O)N[C@@H](CC(C)C)C(=O)NCC(N)=O)NC(=O)[C@H](CC(N)=O)NC(=O)[C@H](CCC(N)=O)NC1=O (Y(Me)IQNCPLG-NH2; linker N-5 via X6),1.44%,
Cc1ccc(Sc2cncc3sc(C(N)=O)cc23)cc1,0.507% [at 114 µM],
C=C1C[C@@]23CC[C@@H]4[C@](C)(C(=O)O)CCC[C@@]4(C)C2=CC[C@H]1C3,-4.02% [at 114 µM],
CC(=O)O[C@@]1(C)C[C@@H](O)[C@]2(O)C=CO[C@@H](O[C@@H]3O[C@H](CO)[C@@H](O)[C@H](O)[C@H]3O)[C@@H]21,4.86%,
C=C(C)[C@@H](C)[C@H]1O[C@]23C[C@]4(CO2)C(CCC2[C@@]5(C)CC[C@H](O[C@@H]6OC[C@H](O)[C@H](O[C@@H]7O[C@H](CO)[C@@H](O)[C@H](O)[C@H]7O)[C@H]6O[C@@H]6O[C@@H](CO)[C@H](O)[C@H]6O)C(C)(C)C5CC[C@]24C)C3[C@@](C)(O)[C@@H]1OC(C)=O (stereo not given in full),1.33% [at 30.2 µM],
CC(NCc1ccc(OCc2cccc(F)c2)cc1)C(N)=O (stereo not given),6.6% [at 114 µM],
CCC1CC2C(C)=CC3CCCCC3C2(C)C2(OC(=O)C(C)(O)OC2=O)O1 (stereo not given),-1.08%,

Compound,"activity change, negative = inhibition",Potency
CC(=O)OC[C@@]12[C@H](O)C[C@]3(C)C(=CCC4[C@@]5(C)CC[C@H](O[C@@H]6O[C@H](C(=O)O)[C@@H](O[C@@H]7O[C@H](CO)[C@@H](O)[C@H](O)[C@H]7O)[C@H](O)[C@H]6O[C@@H]6O[C@H](CO)[C@@H](O)[C@H](O)[C@H]6O)[C@](C)(CO)C5CC[C@]43C)[C@@H]1CC(C)(C)[C@@H](OC(C)=O)[C@@H]2O (stereo not given in full),2.83% [at 30.2 µM],
CC(=O)OCC1=C[C@H](O)[C@@H]2C(C(=O)O)=CO[C@@H](O[C@@H]3O[C@H](CO)[C@@H](O)[C@H](O)[C@H]3O)[C@H]12,-3.03%,
CCC(NC(=O)CC(NC(=O)C(CO)NC(=O)C(CC)NC(=O)c1ccc[nH]1)c1ccccc1)C(=O)O (stereo not given),4.31% [at 30.2 µM],
COc1ccc(C(=O)O[C@H]2CC(C)=CC[C@@]3(C)[C@@H](OC(C)=O)C[C@@](O)(C(C)C)[C@H]23)cc1,-4.92%,
O=C(O[C@H]1[C@@H]2C=CO[C@@H](O[C@@H]3O[C@H](CO)[C@@H](O)[C@H](O)[C@H]3O)[C@@H]2[C@@]2(CO)O[C@@H]12)c1ccc(O)cc1,5.41%,
COC1=CC(=O)O[C@@H](/C=C/c2ccccc2)[C@@H]1O,1.26% [at 114 µM],
CC1=C(C)C(=O)OC(C(C)C2C(O)CC3C4C5OC5C5(O)CC(OC6OC(CO)C(O)C(O)C6O)CC(O)C5(C)C4CCC32C)C1 (stereo not given),-2.32% [at 30.2 µM],
C=C1CCC2[C@@](C)(C=O)CCC[C@]2(C)[C@H]1CC/C(C)=C/CO (stereo not given in full),-6.52% [at 114 µM],
C/C=C(\C)C(=O)OC[C@H]1O[C@H](O[C@H]2O[C@H](CO)[C@@H](OC(=O)/C(C)=C/C)[C@H](O)[C@H]2O[C@@H]2O[C@H](CO)[C@@H](O)[C@H](O)[C@H]2O)[C@H](O[C@@H]2O[C@H](CO)[C@@H](O)[C@H](O)[C@H]2O)[C@@H](O)[C@@H]1O,1.32% [at 30.2 µM],
OC[C@H]1O[C@@H](OC(CCCCc2ccc(O)cc2)CCc2ccc(O)cc2)[C@H](O[C@@H]2OC[C@](O)(CO)[C@H]2O)[C@@H](O)[C@@H]1O (stereo not given in full),0.0925% [at 30.2 µM],
COc1ccc(/C=C/C(=O)O[C@@H]2[C@@H](OC(C)=O)[C@@H](OC(C)=O)[C@H](O[C@H]3[C@@H]4C=CO[C@@H](O[C@@H]5O[C@H](CO)[C@@H](O)[C@H](O)[C@H]5O)[C@@H]4[C@@]4(CO)O[C@@H]34)O[C@H]2C)cc1O,1.12% [at 30.2 µM],
C/C=C/C=C/C=C/C(=O)O[C@@H]1[C@@H](OC)C2=C(C(=O)N(C(C)C(=O)O)C2)[C@@]2(C)CCCC(C)(C)[C@H]12 (stereo not given in full),0.665%,
CC1OC(OC2C(C)OC(OC3C(OC(=O)/C=C/c4ccc(O)cc4)C(CO)OC(OC4(COC(=O)/C=C/c5ccc(O)cc5)OC(CO)C(O)C4O)C3OC3OCC(O)(CO)C3O)C(O)C2O)C(O)C(O)C1O (stereo not given),0.727% [at 30.2 µM],
COC12CC3C(C(C)C1=CC(=O)O2)C(O)C(OC(C)=O)C1C(C)(C)C(OC(C)=O)CCC31C (stereo not given),2.07%,
CC(C(=O)O)C1CCC2(C)C3C(=O)C=C4C(CCC(=O)C4(C)C)C3(C)CCC12C (stereo not given),1.56%,
C=C1C(=O)OC2CC(C)=C(C(C)CCCO[C@@H]3O[C@H](CO)[C@@H](O)[C@H](O)[C@H]3O)C(O)C12 (stereo not given in full),-0.596%,
CC(=C/C(=O)O)/C=C/[C@]1(O)[C@@]2(C)CO[C@]1(C)C[C@H](O[C@@H]1O[C@H](CO)[C@@H](O)[C@H](O)[C@H]1O)C2,3.29%,
COc1cc(COC2OC(CO)C(O)C(O)C2O)cc(OC)c1O (stereo not given),0.42%,
CCCC(N[C@@H](C)C(=O)N1[C@H](C(=O)O)C[C@@H]2CCCC[C@@H]21)C(=O)OCC (stereo not given in full),4.98% [at 114 µM],
C=C(C(=O)O)C1CCC(C)C2CCC(=O)OC2(C)C1 (stereo not given),-12.8% [at 114 µM],
